{"source": "ChEMBL document CHEMBL4513216", "about": "“Probing the Open Global Health Chemical Diversity Library for Multistage-Active Starting Points for Next-Generation Antimalarials” (ACS Infect Dis, 2020)", "note": "The campaign covered roughly 69,000 compounds. About 8,600 (12%) showed an effect of 50% or more. Many of the other results were omitted from the sample, so strong results are more common in it than they were.", "data": [{"test_system": "Plasmodium berghei", "assay": "Screen against P. berghei liver stage (PbLuc), transformed with Luciferase, at 10uM", "type": "functional, HepG2", "details": "tested at 10 uM", "units": {"INHIBITION": "%"}, "values": [{"smiles": "Cc1cc(C(=O)N2CCCC2c2c(C)nn(C)c2C)no1", "note": "(stereo not drawn)", "INHIBITION": 23.5}, {"smiles": "COCCN1CCC2(CC1)CC(NCc1ccc(C)s1)c1ccccc12", "note": "(stereo not drawn)", "INHIBITION": 45.7}, {"smiles": "COCCNC(=O)Nc1ccc(-c2nc(C(C)C)no2)cc1", "INHIBITION": -36.4}, {"smiles": "Cc1ccc2nc(CN3CCN(C4CCCC4)C(=O)C3)cc(O)c2c1", "INHIBITION": -0.529}, {"smiles": "CN(Cc1ccco1)Cc1cncc2c1CCN(S(C)(=O)=O)C2", "INHIBITION": 40.1}, {"smiles": "Cn1ncc2c1CN(Cc1cccnc1)CC2COCC1CC1", "note": "(stereo not drawn)", "INHIBITION": 53.5}, {"smiles": "CO[C@H]1CCN(C(=O)c2ccc3[nH]nnc3c2)C[C@@]12CCCO2", "INHIBITION": 5.34}, {"smiles": "COCCN1CCO[C@@H]2CN(Cc3ccccc3OC)C[C@@H]2C1", "INHIBITION": 2.4}, {"smiles": "CN(Cc1cn(CC2CCNCC2)nn1)CC1CCCCO1", "note": "(stereo not drawn)", "INHIBITION": -1.04}, {"smiles": "N#CC1Sc2nnc(-c3ccccc3Br)n2N=C1N", "note": "(stereo not drawn)", "INHIBITION": 16.2}, {"smiles": "Cc1noc(C)c1-c1cccc(C2CN(CC(=O)N(C)C)CCO2)n1", "note": "(stereo not drawn)", "INHIBITION": 24.35}, {"smiles": "CCSCCn1cc(-c2ncc[nH]2)nn1", "INHIBITION": 59.1}, {"smiles": "Cc1cc(CN2CCN(C(c3ccccc3)c3ccccc3)CC2)no1", "INHIBITION": 85.4}, {"smiles": "N#CCc1ccc(NC(=O)Cn2cc(I)cn2)cc1", "INHIBITION": 36.6}, {"smiles": "O=C(O)c1cc2c(nc1NCC1CC1)CCN(C1CCOC1)CC2", "note": "(stereo not drawn)", "INHIBITION": 29.8}, {"smiles": "O=C(c1cnc2c(cnn2C2CCCC2)c1)N1CCN(CCO)CC1", "INHIBITION": 24}, {"smiles": "O=S(=O)(Cc1ccccc1)NCc1nnc2n1CCC2", "INHIBITION": -12.4}, {"smiles": "CCS(=O)(=O)N1CC[C@@H]2[C@H](CC1)N(Cc1cccc(C)n1)CCS2(=O)=O", "INHIBITION": 49.7}, {"smiles": "Cc1n[nH]c(C2CN(C(=O)Cn3ccccc3=O)CCO2)n1", "note": "(stereo not drawn)", "INHIBITION": 34.5}, {"smiles": "COc1ccc(C(=O)NC2CC2)c(OC2CCN(CC3CC3)CC2)c1", "INHIBITION": 26.7}, {"smiles": "CCc1ccc(CN2C[C@@H](c3nc(C)no3)C[C@H]3OCC[C@H]32)o1", "INHIBITION": -2.72}, {"smiles": "CS(=O)(=O)N[C@@H]1CN(C(=O)c2ccccn2)C[C@@H]2CCCO[C@@H]21", "INHIBITION": 34.6}, {"smiles": "Cc1nn(C)c(C)c1C(=O)NCc1cccnc1OC1CCCC1", "INHIBITION": 37.6}, {"smiles": "O=c1c(NCCNCCO)c(N2CCN(c3ccccc3)CC2)c1=O", "INHIBITION": 55.5}, {"smiles": "COc1cc(C)ccc1OCc1nc(C(=O)N2CCC(C)CC2)co1", "INHIBITION": 5.33}, {"smiles": "CCN(Cc1nc(-c2ccco2)no1)Cc1cccc2c1OCO2", "INHIBITION": 55}, {"smiles": "CC(Nc1ncnc2c1NC(=O)CN2)c1ccc2c(c1)OCO2", "note": "(stereo not drawn)", "INHIBITION": 48.2}, {"smiles": "Cc1noc(C)c1CN(C)C(=O)Cn1c(=O)n(C)c2ccccc21", "INHIBITION": 26.8}, {"smiles": "Cc1cccc(NC(=O)NCC2(N3CCOCC3)CCSC2)c1", "note": "(stereo not drawn)", "INHIBITION": 34.5}, {"smiles": "N#Cc1ccc2c(c1)CN(C(=O)C1CC=CC1)C2c1cnco1", "note": "(stereo not drawn)", "INHIBITION": 34.9}, {"smiles": "Cc1cc(N(C)Cc2ncc[nH]2)nc(-c2ccccc2)n1", "INHIBITION": 59.8}, {"smiles": "NCCc1n[nH]c(=O)n1-c1cccc2ccccc12", "INHIBITION": 30}, {"smiles": "Cn1cc(Nc2cccc(C(=O)N(CC(N)=O)C3CCCC3)c2)cn1", "INHIBITION": 82.2}]}]}
